These results are taken from PubChem BioAssay AID2549 (National Center for Advancing Translational Sciences (NCATS), 2010).

Values joined by “and” are separate entries in the source; they are usually repeats but may differ in a detail not shown here. Equal values may be shown once. Hit rate of the full screen: of about 240,000 compounds, about 1,300 (0.54%) were called active. Another 1% or so got no clear call; they are omitted. Calls follow the shape of the dose curve; as a rule, active = well fitted inhibition curve with a large enough effect; inconclusive = small, poorly fitted or top-dose-only effect; inactive = flat fitted curve, though single readings scatter. For the sample, actives were picked, then their nearest neighbours and some compounds at random. Some compounds were tested as several samples or in several runs, with calls that do not always agree.
Potency is read from the fitted curve at half-maximal effect.

The target of the assay is ATP-dependent DNA helicase Q1 (Homo sapiens) (UniProt P46063). In words: qHTS Assay for Inhibitors of RecQ-Like Dna Helicase 1 (RECQ1). Also: nearly all actives have a fitted effect of over 30% in size.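 As to activity, negative = inhibition: plate controls were vehicle for no effect and no enzyme for full effect.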 The following applies: RECQ1 DNA unwinding, red fluorescence kinetic read; series mostly up to 57.3 µM; activity, negative = inhibition: at the top concentration. Summed up: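 RECQ1T1 50 nM; forked duplex (20 bp + 30-nt ss tails) 200 nM, ATP 2 mM final; pH 8.0, 2 mM MgCl2, 2.5 ug/ml poly(dI-dC); 15 min compound preincubation; discontinuous kinetic read over 2 h at RT.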
Sequence of ATP-dependent DNA helicase Q1 (Homo sapiens) (P46063 whole entry, looked up): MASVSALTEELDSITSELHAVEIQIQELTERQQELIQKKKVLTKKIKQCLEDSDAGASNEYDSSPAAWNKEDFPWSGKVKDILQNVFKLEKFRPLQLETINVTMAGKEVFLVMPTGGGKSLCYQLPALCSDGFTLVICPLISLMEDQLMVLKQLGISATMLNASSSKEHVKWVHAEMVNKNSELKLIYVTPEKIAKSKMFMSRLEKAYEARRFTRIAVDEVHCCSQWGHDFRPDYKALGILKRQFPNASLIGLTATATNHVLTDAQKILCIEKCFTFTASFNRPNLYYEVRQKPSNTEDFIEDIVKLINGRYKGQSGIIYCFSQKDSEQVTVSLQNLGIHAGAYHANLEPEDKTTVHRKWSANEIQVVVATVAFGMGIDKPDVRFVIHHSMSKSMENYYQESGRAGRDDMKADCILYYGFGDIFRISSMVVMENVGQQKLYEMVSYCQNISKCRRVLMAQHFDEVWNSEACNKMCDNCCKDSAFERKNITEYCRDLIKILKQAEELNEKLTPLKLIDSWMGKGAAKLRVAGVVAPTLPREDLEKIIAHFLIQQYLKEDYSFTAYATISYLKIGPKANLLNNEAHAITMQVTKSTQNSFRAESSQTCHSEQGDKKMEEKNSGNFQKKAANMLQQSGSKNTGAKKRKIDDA
For orientation: Quantitative high-throughput screening tests each substance at several concentrations.
Regarding `S=c1[nH]c2ccccc2c2ccccc12`, the “activity, negative = inhibition” value was -10.8% (inactive).
Take `CCC(C)NC(=O)CSC1=Nc2ccccc2C2=NC(CCC(=O)NCc3ccco3)C(=O)N12` (stereo not drawn): the “activity, negative = inhibition” value is -4.68% (inactive).
For `COc1cccc(C(=O)Nc2c3c(nn2-c2cccc(C)c2C)CS(=O)(=O)C3)c1OC`, the “activity, negative = inhibition” value was -0.603% (inactive).
For `CC(O)[C@@H](N)C(=O)O` (stereo partly drawn), the call was inactive.
On to `Nc1ccc2c3c(cccc13)C(=O)NC2=O`, for which the Potency entry is “inactive and 25.1 µM (active)”.
Turning to `O=C1C2C(c3ccccc3)CC=CC2C(c2ccoc2)N1Cc1ccccc1` (stereo not drawn), the compound was called inactive.
Consider `NC(=O)C1=C[C@@H](c2csc3ccccc23)C[C@@H](OCc2ccc(CO)cc2)O1`, for which the “activity, negative = inhibition” value is -0.57% (inactive).
As to `CCOC(=O)C1=NOC(Cn2cc(C(C)=O)c(=O)[nH]c2=O)C1` (stereo not drawn), the “activity, negative = inhibition” value was -3.54% (inactive).
Turning to `C[C@H]1CCC[C@@]2(C)CCCC[C@]12O`, the “activity, negative = inhibition” value is -12% (inactive).
For `Cc1ccc(C)c(SCc2nc3sc(C(=O)O)c(C)c3c(=O)[nH]2)c1`, the “activity, negative = inhibition” value was 2.12% (inactive).
In the case of `CCCOc1ccc(NC(=O)CC2C(=O)N(C)C(=S)N2Cc2ccc3c(c2)OCO3)cc1` (stereo not drawn), the “activity, negative = inhibition” value is -17.1% (inactive).
As for `O=c1cc(-c2ccc(O)cc2)oc2c([C@@H]3O[C@H](CO)[C@@H](O)[C@H](O)[C@H]3O)c(O)cc(O)c12`, the “activity, negative = inhibition” value was -22.9% (inactive).
On the same count and under the same terms, the same measure for `CSc1ccccc1N1CCN(CCCCCC(=O)NC2CCCc3ccccc32)CC1` (stereo not drawn): -8.54% (inactive).
On to `NC(N)=N/N=C/c1ccc(Cl)c([N+](=O)[O-])c1`, for which the “activity, negative = inhibition” value was -12.1% (inactive).
Same read-out and setting: the same measure for `CC(C)=CCN1CCC2(CCc3ccccc32)CC1`: -1.26% (inactive).
As to `O=C(O)c1cccc(N2C(=O)Nc3ccccc3N2O)c1`, the “activity, negative = inhibition” value was -9.45% (inactive).
In the case of `O=c1ccn([C@@H]2O[C@H](COP(=O)(O)OP(=O)(O)OP(=O)(O)O)[C@@H](O)[C@H]2O)c(=O)[nH]1`, the “activity, negative = inhibition” value is 6.8% (inactive).
As to `O=c1[nH]c(=O)c2nc3ccccc3nc2[nH]1`, the compound was called inactive.
Regarding `CC(=O)Nc1ccc(/C=N/NC(=O)c2cccs2)cc1`, the “activity, negative = inhibition” value was -2.49% (inactive).
Take `C=CCCN(C(Cc1ccccc1)C(=O)OC)S(=O)(=O)c1cc(Br)ccc1Br` (stereo not drawn): the outcome was inactive.
For the compound `Cc1cc(N(C)C)nc(Cl)n1`, the “activity, negative = inhibition” value was -18.3% (inactive).
As to `COc1ccc(Cl)cc1C(=O)NNC(=S)NC(=O)/C=C/c1ccco1`, the Potency was 31.6 µM (active).
As to `Cc1ccc(S(=O)(=O)N2CCC(=O)N([C@H](COCc3ccccc3)Cc3ccccc3)CC2)cc1`, the “activity, negative = inhibition” value was -4.94% (inactive).
The same measure, in the same setting: the same measure for `Fc1ccc(Cl)cc1-c1nc(Nc2ccncc2)c2nccnc2n1`: 7.16% (inactive).
Same read-out and setting: the same measure for `Cn1cccc1/C=C1\SC(=O)N(CC(=O)Nc2ccc(F)cc2)C1=O`: -20.3% (inactive).
The same measure, in the same setting: the same measure for `CCOC(=O)Cn1c(=O)sc2cccc(Cl)c21`: 5.27% (inactive); for `Cc1cc(=O)[nH]c(SCC(N)=O)c1C#N`: -0.259% (inactive).
Consider `Nc1nc(SCc2ccccc2Cl)n[nH]1`, for which the Potency entry was “inactive”.
For `COc1ccc(NC(=O)CSc2nc(NS(=O)(=O)c3ccc(C)cc3)cc(=O)[nH]2)cc1`, the Potency was 35.5 µM (active).
With `COc1ccc(C[C@H](C(=O)O)N2C(=O)c3ccc(C(=O)O)cc3C2=O)cc1`, the Potency result was “inactive”.
Still for that read-out and setting: the same measure for `Cc1cccc(-n2nc3c(c2NC(=O)c2ccc(Br)o2)CSC3)c1C`: 35.5 µM (active).
Consider `C/C(=N\NC(=S)NCc1ccccc1)c1ccc(Cl)cc1`, for which the Potency is 31.6 µM (active).
Regarding `COc1ccc(OC)c(C(=O)c2ccc(C(=O)N3CCN(Cc4csc(C)n4)CC3)cc2)c1`, the call was inactive.
Turning to `Cc1ccc(NC(=O)CC2S/C(=N/N=C3\CCCc4ccccc43)NC2=O)cc1` (stereo not drawn), the Potency was 25.1 µM (active).
Turning to `COc1cccc(-c2cc(=O)c3cc(NC(=O)c4ccc(C)cc4)ccc3[nH]2)c1`, the call was inactive.
In the case of `CC[C@H](C)[C@H](NC(=O)[C@@H](N)CCC(=O)O)C(=O)N[C@@H](CC(C)C)C(=O)N[C@@H](CC(=O)O)C(=O)N[C@H](C(=O)N1CCC[C@H]1C(=O)N[C@@H](CO)C(=O)N[C@H](C(=O)O)[C@@H](C)O)C(C)C`, the “activity, negative = inhibition” value was -7.19% (inactive).
The same measure, in the same setting: for `Cc1c(Cl)cccc1NC(=O)CC1SC(=NCC2CCCO2)NC1=O` (stereo not drawn) the value was -5.65% (inactive).
For the compound `COC(=O)CCc1ccccc1S(=O)(=O)N(CCC(=O)OC)Cc1ccccc1`, the “activity, negative = inhibition” value was -5.73% (inactive).
With `COc1ccc(C2/C=C\CN(Cc3ccco3)C(C)C(=O)N2Cc2ccc(F)cc2)cc1` (stereo not drawn), the “activity, negative = inhibition” value is -12.4% (inactive).
Consider `CCOC(=O)C1=C(C)N=C2c3ccccc3C(=O)C2C1c1ccc(Br)cc1` (stereo not drawn), for which the “activity, negative = inhibition” value is -6.22% (inactive).
Consider `Cc1ccc(N=C2NC(=O)/C(=C/C=C/c3ccco3)S2)cc1C`, for which the Potency is 22.4 µM (active).
For `Oc1ccc(O)c2c(O)cccc12`, the Potency was 3.98 µM (active).
In the case of `CCc1ccc2nc3sc(C(=O)Nc4nnc(CC)s4)c(N)c3cc2c1`, the Potency was 31.6 µM (active).
In the case of `c1ccc(CSc2nnc(-c3ccco3)c(-c3ccco3)n2)cc1`, the Potency was 11.2 µM (active).
For `Brc1ccc(CSc2ccc(-c3ccco3)nn2)cc1`, the outcome was inactive.
As to `O=C(CSC1=Nc2ccccc2C2=NC(CC(=O)NCc3ccco3)C(=O)N12)NCc1ccco1` (stereo not drawn), the “activity, negative = inhibition” value was 9.12% (inactive).
Turning to `COc1cc(OC)c2c(c1C(CCN1CCCCC1)c1ccc(N(C)C)cc1)OC(=O)CC2c1ccc(N(C)C)cc1` (stereo not drawn), the “activity, negative = inhibition” value was -1.54% (inactive).
As to `c1ccc(CN2CCC(N=C3NN=C(c4ccc5c(c4)OCCO5)CS3)CC2)cc1`, the “activity, negative = inhibition” value is -3.29% (inactive).
